From PubChem BioAssay (NCATS) come the findings set out here.

The target in test [1] is Cytochrome P450 1A2 (Homo sapiens) (UniProt P05177). As to the kind of experiment: p450-cyp1a2 (AID 410; calls by dose curve; further: potency means the concentration at half of the fitted maximal effect). A digest of the protocol: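 20nM CYP1A2 with 100uM Luciferin-ME (at Km) in 100mM KPO4; compound preincubated 10 min, NADPH regeneration added, 60 min at room temperature. Luciferin quantified by luminescence after detection reagent; normalized to 57 uM furafylline.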
Cytochrome P450 1A2 (Homo sapiens), sequence (P05177 whole entry, looked up): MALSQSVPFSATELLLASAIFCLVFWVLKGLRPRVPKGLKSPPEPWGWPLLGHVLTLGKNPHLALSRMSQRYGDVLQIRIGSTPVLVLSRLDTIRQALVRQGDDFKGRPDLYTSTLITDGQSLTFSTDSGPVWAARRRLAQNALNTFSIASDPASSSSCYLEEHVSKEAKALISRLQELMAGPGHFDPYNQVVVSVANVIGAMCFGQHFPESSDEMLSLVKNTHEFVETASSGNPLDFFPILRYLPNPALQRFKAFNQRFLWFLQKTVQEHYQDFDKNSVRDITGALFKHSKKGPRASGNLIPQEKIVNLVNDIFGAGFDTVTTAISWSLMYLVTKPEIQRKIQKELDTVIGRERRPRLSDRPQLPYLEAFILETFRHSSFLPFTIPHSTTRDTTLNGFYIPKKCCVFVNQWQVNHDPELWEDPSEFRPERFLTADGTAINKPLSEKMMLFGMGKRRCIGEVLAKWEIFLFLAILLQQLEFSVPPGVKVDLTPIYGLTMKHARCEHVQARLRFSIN

For test [2], the target named is Glucocorticoid receptor (Homo sapiens) (UniProt P04150). Nature of the test: GR-GFP Redistribution (AID 450;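 active means compounds whose dose series gives a full or clear partial fitted curve of increased nuclear translocation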; further: potency means the concentration at half of the fitted maximal effect).
Glucocorticoid receptor (Homo sapiens), sequence (P04150 whole entry, looked up, the tested form may be a part): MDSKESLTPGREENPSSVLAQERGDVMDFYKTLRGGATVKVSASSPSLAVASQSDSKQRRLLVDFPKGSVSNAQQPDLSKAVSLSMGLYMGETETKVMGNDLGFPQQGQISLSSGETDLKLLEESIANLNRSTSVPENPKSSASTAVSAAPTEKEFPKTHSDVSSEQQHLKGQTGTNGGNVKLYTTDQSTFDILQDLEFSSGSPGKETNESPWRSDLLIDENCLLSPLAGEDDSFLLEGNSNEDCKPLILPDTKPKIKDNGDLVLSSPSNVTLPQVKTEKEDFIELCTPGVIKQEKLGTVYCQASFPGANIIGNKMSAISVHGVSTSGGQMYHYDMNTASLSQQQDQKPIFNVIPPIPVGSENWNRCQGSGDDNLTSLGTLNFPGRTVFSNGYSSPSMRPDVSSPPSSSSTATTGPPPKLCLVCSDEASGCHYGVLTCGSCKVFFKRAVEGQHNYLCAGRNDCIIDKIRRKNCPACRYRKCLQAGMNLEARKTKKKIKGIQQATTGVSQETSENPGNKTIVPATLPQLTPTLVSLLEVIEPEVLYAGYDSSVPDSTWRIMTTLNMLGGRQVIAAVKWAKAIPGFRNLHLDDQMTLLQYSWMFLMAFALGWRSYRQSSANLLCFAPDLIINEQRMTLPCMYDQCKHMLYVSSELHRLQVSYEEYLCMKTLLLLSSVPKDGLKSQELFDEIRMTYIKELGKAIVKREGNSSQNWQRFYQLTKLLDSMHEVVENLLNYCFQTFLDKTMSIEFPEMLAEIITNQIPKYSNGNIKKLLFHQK
The target is the same in test [3]. Nature of the test: GR-EFC Redistribution (AID 451; calls by dose curve; further: potency means the concentration at half of the fitted maximal effect). To be noted: CHO-K1 GR-EFC translocation, beta-gal luminescence, 2 h. The method in brief: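 Translocation of GR-ED fusion to nuclear EA restores b-gal, read by luminescence after 1 h room-temperature detection. Engineered CHO-K1 biosensor cells, 1,000/well, exposed 2 h at 37 C to titrations up to 46 uM final.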

Test [4] deals with Mitogen-activated protein kinase 10 (Mus musculus) (UniProt Q61831). As to the kind of experiment: JNK3 AlphaScreen Assay (AID 530; active means well fitted curve in either direction with a large enough effect, not every such curve was filed as active;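 further: kinase came from lysate of stimulated human HepG2 cells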; further: potency means the concentration at half of the fitted maximal effect). A digest of the protocol:
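Compound titrations were preincubated 15 minutes at room temperature with substrate, antibody and pre-activated JNK3-containing HepG2 lysate. Reactions were started with 10 uM ATP and stopped with EDTA-containing bead buffer for AlphaScreen detection.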

Test [5] concerns the target 3',5'-cyclic-AMP phosphodiesterase 4B (Homo sapiens) (UniProt Q07343). Nature of the test: qHTS Assay for Inhibitors of PDE-IV (AID 607; active means well fitted activation curve with a large enough effect in the main read-out, with a control signal flat, not every such curve was filed as active). A digest of the protocol: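 The readout is membrane depolarisation from a cAMP-sensing CNG channel, detected with a potential dye at ex 535/em 590. Cells were HEK293-derived (endogenous PDE-IV) at 1000 cells/well, titrated up to 22.9 uM final.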

Test [6] concerns the target Cytochrome P450 2C9 (Homo sapiens) (UniProt P11712). As to the kind of experiment: qHTS Assay for Inhibitors and Substrates of Cytochrome P450 2C9 (AID 883). Further: nearly all actives have a fitted effect of over 60% in size. Further: potency means the concentration at half of the fitted maximal effect. A digest of the protocol:
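Turnover of Luciferin-H (100uM, KM) by 10nM human CYP2C9 was measured over 60 min at 37C with NADPH regeneration; inhibitors and some substrates reduce luminescence. Data normalized to sulphaphenazole 57uM.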

Test [7] has as its target Cytochrome P450 2D6 (Homo sapiens) (UniProt P10635). Nature of the test: qHTS Assay for Inhibitors and Substrates of Cytochrome P450 2D6 (AID 891). Further: nearly all actives have a fitted effect of over 60% in size. Further: potency means the concentration at half of the fitted maximal effect. The method in brief:
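Human CYP2D6 (5 nM) with 30 uM Luciferin-ME EGE (at Km) in 100 mM KPO4, compound preincubated 10 min, then NADPH regeneration system for 60 min at room temperature. Luciferin read by luminescence; normalized to 1.43 uM quinidine.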

In test [8] the target is Cytochrome P450 3A4 (Homo sapiens) (UniProt P08684). As to the kind of experiment: qHTS Assay for Activators of Cytochrome P450 3A4 (AID 885). Further: nearly all actives have a fitted effect of over 65% in size. A digest of the protocol: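 Steps: enzyme/substrate mix dispensed; compound added, 10 min RT; NADPH regeneration solution added, 60 min RT; luciferin detection buffer stops reaction; 20 min later luminescence measured.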
Cytochrome P450 3A4 (Homo sapiens), sequence (P08684 whole entry, looked up): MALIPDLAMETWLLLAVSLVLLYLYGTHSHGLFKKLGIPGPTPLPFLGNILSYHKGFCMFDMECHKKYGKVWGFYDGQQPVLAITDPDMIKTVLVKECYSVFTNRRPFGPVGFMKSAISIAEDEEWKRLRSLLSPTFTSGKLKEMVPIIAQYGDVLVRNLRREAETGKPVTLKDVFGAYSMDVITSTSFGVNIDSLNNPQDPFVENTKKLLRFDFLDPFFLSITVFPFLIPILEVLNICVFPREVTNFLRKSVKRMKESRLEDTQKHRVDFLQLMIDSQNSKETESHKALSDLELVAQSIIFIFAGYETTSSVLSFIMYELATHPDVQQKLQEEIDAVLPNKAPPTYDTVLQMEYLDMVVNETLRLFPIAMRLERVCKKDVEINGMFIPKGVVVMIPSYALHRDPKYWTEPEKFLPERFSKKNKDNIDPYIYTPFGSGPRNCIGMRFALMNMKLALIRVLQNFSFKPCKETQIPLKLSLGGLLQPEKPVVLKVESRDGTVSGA
The target of test [9] is DNA dC->dU-editing enzyme APOBEC-3G (Homo sapiens) (UniProt Q9HC16). As to the kind of experiment: qHTS for inhibitors of Vif-A3G interactions: Validation (AID 588379). The method in brief: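 HeLa cells stably expressing Vif and A3G-eYFP, 700 cells/well, incubated overnight at 37 deg C, then exposed to compound overnight at 37 deg C. Inhibition of Vif-mediated degradation read as increased yellow fluorescence (Ex 488/Em 500-530) by laser-scanning cytometry.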
DNA dC->dU-editing enzyme APOBEC-3G (Homo sapiens), sequence (Q9HC16 whole entry, looked up): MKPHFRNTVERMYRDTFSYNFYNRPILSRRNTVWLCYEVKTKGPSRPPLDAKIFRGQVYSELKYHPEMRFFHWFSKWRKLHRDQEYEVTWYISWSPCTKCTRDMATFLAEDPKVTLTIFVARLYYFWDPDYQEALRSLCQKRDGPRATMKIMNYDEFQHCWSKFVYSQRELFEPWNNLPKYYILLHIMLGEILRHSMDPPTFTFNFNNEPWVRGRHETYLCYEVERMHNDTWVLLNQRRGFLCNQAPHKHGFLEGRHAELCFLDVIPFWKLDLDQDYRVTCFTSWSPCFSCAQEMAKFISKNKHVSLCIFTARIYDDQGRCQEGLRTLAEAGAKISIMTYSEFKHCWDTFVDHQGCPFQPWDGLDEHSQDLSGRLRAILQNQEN

For test [10], the target named is Cytochrome P450 2C19 (Homo sapiens) (UniProt P33261). Nature of the test: qHTS Assay for Inhibitors and Substrates of Cytochrome P450 2C19 (AID 899). Further: nearly all actives have a fitted effect of over 60% in size. Further: potency means the concentration at half of the fitted maximal effect. A digest of the protocol: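 Reactions contain 5nM enzyme, 10uM Luciferin-H EGE (KM) and 50mM KPO4; compound preincubates 10 min at 37C, NADPH regeneration starts turnover for 60 min. Luminescence after detection reagent gives activity.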
Cytochrome P450 2C19 (Homo sapiens), sequence (P33261 whole entry, looked up): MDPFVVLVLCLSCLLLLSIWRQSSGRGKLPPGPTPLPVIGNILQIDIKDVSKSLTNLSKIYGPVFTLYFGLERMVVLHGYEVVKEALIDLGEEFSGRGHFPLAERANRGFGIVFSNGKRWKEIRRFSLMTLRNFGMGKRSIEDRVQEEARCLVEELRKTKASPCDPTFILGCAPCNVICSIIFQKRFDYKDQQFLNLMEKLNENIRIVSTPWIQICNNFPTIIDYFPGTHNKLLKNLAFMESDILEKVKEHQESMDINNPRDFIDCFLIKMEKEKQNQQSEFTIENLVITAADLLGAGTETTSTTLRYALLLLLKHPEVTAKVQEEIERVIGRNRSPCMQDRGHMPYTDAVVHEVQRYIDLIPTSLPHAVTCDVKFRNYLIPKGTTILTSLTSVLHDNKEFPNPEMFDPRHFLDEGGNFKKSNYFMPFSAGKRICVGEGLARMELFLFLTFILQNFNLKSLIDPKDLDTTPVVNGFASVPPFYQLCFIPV

The target in test [11] is Cytochrome P450 3A4 (Homo sapiens) (UniProt P08684). As to the kind of experiment: qHTS Assay for Inhibitors and Substrates of Cytochrome P450 3A4 (AID 884). Further: potency means the concentration at half of the fitted maximal effect; nearly all actives have a fitted effect of over 50% in size. The method in brief:
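20 nM human CYP3A4 with 25 uM Luciferin-PPXE (at KM) in 200 mM KPO4, preincubated 10 min with compound; NADPH regeneration started a 60 min RT reaction. Luciferin detected by luminescence, normalized to 57 uM ketoconazole as full inhibition.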

Unmarked numbers belong to inactive results. Inconclusive results are not listed. Activity calls are given as the source filed them. Unless noted, the call rests on the fitted dose curve; in most records, active means well fitted curve in the direction sought with a large enough effect; inconclusive means small, poorly fitted or top-dose-only effect, or another doubt; inactive means no such curve, though single readings can be large; an effect the other way counts as inactive or inconclusive. Where a SMILES comes first, the peptide text is derived from it.

3',5'-cyclic-AMP phosphodiesterase 4B (Homo sapiens), sequence (Q07343 whole entry, looked up): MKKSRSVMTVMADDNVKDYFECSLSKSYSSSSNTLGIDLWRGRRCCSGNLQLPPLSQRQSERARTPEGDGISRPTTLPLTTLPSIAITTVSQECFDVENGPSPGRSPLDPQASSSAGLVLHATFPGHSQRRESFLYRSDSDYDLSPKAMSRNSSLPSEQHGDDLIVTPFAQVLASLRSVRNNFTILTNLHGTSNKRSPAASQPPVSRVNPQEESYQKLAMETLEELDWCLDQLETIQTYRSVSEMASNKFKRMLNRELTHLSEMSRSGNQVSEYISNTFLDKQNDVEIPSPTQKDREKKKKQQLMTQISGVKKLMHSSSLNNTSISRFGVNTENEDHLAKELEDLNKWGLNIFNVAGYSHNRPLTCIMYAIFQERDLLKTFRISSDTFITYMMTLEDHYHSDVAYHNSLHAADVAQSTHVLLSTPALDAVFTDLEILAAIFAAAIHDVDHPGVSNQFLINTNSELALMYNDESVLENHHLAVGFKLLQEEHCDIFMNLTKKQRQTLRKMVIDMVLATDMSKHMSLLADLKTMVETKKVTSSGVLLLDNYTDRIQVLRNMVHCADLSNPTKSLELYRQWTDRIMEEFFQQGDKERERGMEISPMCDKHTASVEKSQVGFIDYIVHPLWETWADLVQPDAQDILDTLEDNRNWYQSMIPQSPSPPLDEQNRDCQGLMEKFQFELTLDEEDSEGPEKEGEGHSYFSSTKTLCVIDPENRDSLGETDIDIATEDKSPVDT
Cytochrome P450 2C9 (Homo sapiens), sequence (P11712 whole entry, looked up): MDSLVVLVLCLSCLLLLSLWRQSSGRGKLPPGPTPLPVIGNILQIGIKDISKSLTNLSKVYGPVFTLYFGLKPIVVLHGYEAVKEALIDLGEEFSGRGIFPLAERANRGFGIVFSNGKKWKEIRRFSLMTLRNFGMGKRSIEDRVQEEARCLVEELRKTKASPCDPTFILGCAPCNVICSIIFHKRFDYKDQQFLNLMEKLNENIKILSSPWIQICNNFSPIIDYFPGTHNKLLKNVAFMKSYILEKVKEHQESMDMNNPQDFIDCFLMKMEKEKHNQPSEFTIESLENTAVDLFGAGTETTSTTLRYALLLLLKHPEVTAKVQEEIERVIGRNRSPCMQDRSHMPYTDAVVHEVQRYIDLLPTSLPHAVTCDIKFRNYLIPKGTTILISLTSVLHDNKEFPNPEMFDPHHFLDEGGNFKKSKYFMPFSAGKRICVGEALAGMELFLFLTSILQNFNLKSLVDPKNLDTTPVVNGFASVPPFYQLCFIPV
Cytochrome P450 2D6 (Homo sapiens), sequence (P10635 whole entry, looked up): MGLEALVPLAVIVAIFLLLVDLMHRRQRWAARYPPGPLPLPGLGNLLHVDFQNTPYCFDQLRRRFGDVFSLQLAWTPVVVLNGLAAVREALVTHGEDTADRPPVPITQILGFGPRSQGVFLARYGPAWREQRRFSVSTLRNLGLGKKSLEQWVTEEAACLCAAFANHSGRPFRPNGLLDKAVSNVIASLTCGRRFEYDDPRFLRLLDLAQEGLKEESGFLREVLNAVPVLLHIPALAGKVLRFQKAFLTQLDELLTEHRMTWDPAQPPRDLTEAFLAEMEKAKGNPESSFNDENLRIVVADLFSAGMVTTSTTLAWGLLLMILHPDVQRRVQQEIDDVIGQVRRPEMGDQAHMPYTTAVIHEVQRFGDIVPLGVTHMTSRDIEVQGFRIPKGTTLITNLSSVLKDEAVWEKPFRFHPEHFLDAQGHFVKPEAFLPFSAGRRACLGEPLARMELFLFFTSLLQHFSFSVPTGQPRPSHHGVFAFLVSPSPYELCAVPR

With `CC1=CC(=O)CC(C)(C)[C@@]1(O)/C=C\C(C)=C\C(=O)O`, the Potency result in test [1], in test [4], in test [5], in test [6] and in [7] was “inactive” each time. In addition, the Potency in [2] and in test [3] was more than 46 µM throughout.

Regarding `CC(=O)Oc1cc(OC(C)=O)c2c(=O)cc(-c3ccc(OC(C)=O)c(OC(C)=O)c3)oc2c1`, the Potency in test [1] is 3.16 µM (active); in test [2], more than 46 µM; in test [3], more than 46 µM; in test [4], 10 µM (active). The Potency result in [5], in [6], in test [8] and in test [7] was “inactive” throughout. Further, the outcome in test [9] was inactive.

On to `O=c1c(O)c(-c2ccc(O)cc2)oc2ccc(O)cc12`, for which the figures for the Potency in test [1], in test [2] and in test [3] were 0.2 µM (active), more than 46 µM and more than 46 µM, respectively. For the same compound, the Potency result in test [4], in [5], in [8], in test [7] and in test [10] was “inactive” in each case. Also, the call in test [9] was inactive.

In the case of `COc1ccc2oc(-c3ccccc3)c(OC)c(=O)c2c1`, the Potency is 0.501 µM (active) in [1]; more than 46 µM in [2]; more than 46 µM in test [3]; 25.1 µM (active) in test [6]; 31.6 µM (active) in test [11]. The Potency result in test [4], in [5] and in test [8] was “inactive” each time. For the same compound, the compound was called inactive in test [9].

`O=c1cc(-c2cccc(O)c2O)oc2ccccc12`: the Potency in test [1] is 1 µM (active); in [2] it was more than 46 µM; in test [3], more than 46 µM; in test [4], 3.98 µM (active); in [6] it was 12.6 µM (active). Moreover, in test [8], the Potency result is “inactive”. In test [9], the outcome was inactive.

Take `COc1ccc2c(=O)cc(-c3ccc(O)cc3)oc2c1`: the Potency in test [1] is 0.0794 µM (active); in test [2], more than 46 µM; in test [3] it was more than 46 µM; in test [6] it was 6.31 µM (active); in test [11] it was 3.16 µM (active); in test [10], 7.94 µM (active). Also, the Potency entry in [4], in test [5] and in test [8] was “inactive” each time. The compound was called inactive in test [9].

Turning to `COc1cc2c(cc1OC)-c1c(OC)c(OC)cc3ccnc(c13)C2=O`, the Potency is 0.0794 µM (active) in test [1], more than 46 µM in test [2], more than 46 µM in test [3] and 2.51 µM (active) in test [11]. Besides, the Potency result in [4] and in test [8] was “inactive” throughout. Moreover, the compound was called inactive in test [9].

With `C=C1CC[C@@H]2[C@](C)(CC[C@@H](O)[C@]2(C)CO)[C@@H]1C/C=C1/C(=O)OC[C@H]1O`, the Potency entry in [1], in test [4], in [5], in test [6], in test [7] and in test [10] was “inactive” each time. For the same compound, the Potency in test [2] and in test [3] was more than 46 µM each time.

As to `C=C(CO)[C@H]1Cc2c(ccc3c2O[C@H]2COc4cc(OC)c(OC)cc4[C@@H]2C3=O)O1`, the Potency entry in test [1], in [4], in test [5], in test [6] and in [7] was “inactive” throughout. Besides, the Potency in test [2] and in test [3] was more than 46 µM in each case.

Consider `COc1ccccc1-c1oc2ccccc2c(=O)c1OC`, for which the Potency in [1] was 0.2 µM (active); in test [2], more than 46 µM; in test [3] it was more than 46 µM; in test [6], 25.1 µM (active); in test [10], 7.94 µM (active). Besides, the Potency result in [4], in test [8] and in test [7] was “inactive” each time. In [9], the result was inactive.

With `C=CC1=C(C)C2=Cc3c(C=C)c(C)c4[n]3[Sn+2][n]3c(c(C)c(CCC(=O)O)c3=CC3=NC(=C4)C(C)=C3CCC(=O)O)=CC1=N2`, the Potency in [1] is 39.8 µM (active); in test [2], more than 46 µM; in test [3] it was more than 46 µM; in [4], 1 µM [activator] (active); in test [7] it was 1.26 µM (active). For the same compound, in test [9], the compound was classed as inactive.

For the compound `N[C@@H](Cc1c[nH]c2ccccc12)C(=O)NCC(=O)O` (H-Trp-Gly-OH), the Potency result in test [1], in test [4], in [5], in test [6], in test [7] and in [10] was “inactive” in each case. For the same compound, the Potency in [2] and in test [3] was more than 46 µM each time.

Turning to `COc1cccc(-c2cc(=O)c3cc(O)ccc3o2)c1`, the Potency in [1] was 1.58 µM (active); in [2], more than 46 µM; in [3] it was more than 46 µM; in [11], 15.8 µM (active); in test [10], 25.1 µM (active). The Potency entry in [4], in test [5], in test [8] and in test [7] was “inactive” each time. For the same compound, the compound was classed as inactive in test [9].

As to `COc1ccc2c(=O)cc(-c3ccccc3)oc2c1O`, the Potency in [1] is 0.0158 µM (active); in test [2], more than 46 µM; in test [3], more than 46 µM; in test [6] it was 15.8 µM (active); in test [10] it was 5.01 µM (active). For the same compound, the Potency entry in test [4], in test [5], in [8] and in test [7] was “inactive” throughout. In [9], the result was inactive.

For `C=C1CC[C@@H](O)C/C1=C/C=C1\CCC[C@]2(C)[C@@H]1CC[C@H]2[C@@H](C)/C=C\[C@@H](C)C(C)C`, the Potency result in test [1], in [4] and in test [7] was “inactive” each time. For the same compound, the Potency in test [2] was more than 46 µM; in test [3], more than 46 µM; in test [6] it was 20 µM (active); in test [10], 20 µM (active).

Take `C=C(CO)[C@H]1Cc2c(ccc3c(=O)c4c(oc23)COc2cc(OC)c(OC)cc2-4)O1`: the Potency entry in test [1], in test [5], in [6], in test [7] and in test [10] was “inactive” throughout. Besides, the Potency in test [2] and in test [3] was more than 46 µM throughout.
